The entries come from a sample that favours hits as a whole.
Pf apPOL inh = Pf-apPOL DNA polymerase inhibition | AID 1794808 | 210,000 compounds, 0.25% hits | inhibition, % at 10 µM | Recombinant Pf-apPOL, molecular beacon fluorescence, 1.5 h
mHTT CaM bind = disrupts binding of mutant huntingtin to calmodulin; 190,000 compounds, 3.6% hits; AlphaScreen His-mHTT/GST-CaM binding, luminescence; P42858; inhibition, % at 15 µM;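 further: 0% = both proteins with DMSO and 100% = one protein alone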
* hit, by the source's call; i = inactive; nt = not tested or not shown; ! = not active in a repeat. No stated cut-off is given here; in the data, active means inhibition above about 50%; inactive means the rest.

SMILES	Pf apPOL inh	mHTT CaM bind
Cc1cccc(C(=O)N2CCN(c3cccc(C)c3)C(=O)C2C)c1 (stereo not given)	-8.3	8.9
Cc1ccc(CNc2ccc3c(c2)OCO3)c(C)c1	1.5	100.3*
COc1ccccc1-c1noc(C2CCCN2C(=O)Cc2ccsc2)n1 (stereo not given)	-1.7	2.8
OCC(CO)(CO)NCC(O)Cn1c2ccc(Cl)cc2c2cc(Cl)ccc21 (stereo not given)	1.2	67.9*
O=C(NCc1ccccc1F)C1c2ccccc2CCN1C(=O)C1CC1 (stereo not given)	-8.7	-5.2
CCN1CCCC(NC2=CC(=O)OC23CCCCC3)C1 (stereo not given)	-1.6	-8.0
Fc1ccccc1C1C2=C(Nc3ncnn31)c1cc(Cl)ccc1OC2c1ccncc1 (stereo not given)	0.6	21.0
CC1CCN(c2nccc(C(=O)N3CCN(c4cccc(Cl)c4)CC3)n2)CC1	-1.6	11.4
Oc1cccc2ccc(/C=C/c3cc4c(cc3Br)OCO4)nc12	-8.5	72.0*
CC1CCN(S(=O)(=O)N2CCCC(C(=O)NC3CCCCC3)C2)CC1 (stereo not given)	-15.4	-9.0
O=[N+]([O-])c1cc2c(cc1CN1CCN(c3ccccc3)CC1)OCO2	-1.0	15.3
CC1c2cccn2CCN1C(=O)Nc1cccc(C(F)(F)F)c1 (stereo not given)	-3.1	21.2
CSc1cccc(NC(=O)N2CCc3c(nc4cc[nH]n4c3=O)C2)c1	3.6	14.3
COc1ccccc1C1CC(c2ccc(F)cc2)=NN1C(=O)CN1CCC(C)CC1 (stereo not given)	-3.5	93.4*
Nc1ccc(O)c(-c2nc3ccccc3s2)c1	3.4	49.9
COc1ccc([N+](=O)[O-])cc1COc1cc2oc(=O)c3c(c2cc1Cl)CCC3	6.9	-1.0
CC(=O)Nc1cccc(N2CC(C(=O)Nc3ccc(C)cc3C)CC2=O)c1 (stereo not given)	-0.4	10.4
Cc1ccc2n1CCN(C(=O)NCc1ccccc1)C2C(C)C (stereo not given)	-3.7	2.1
Cc1ccc(Sc2nccnc2N2CCC(C(=O)NCCCN(C)C)CC2)cc1	-5.7	-0.3
Cc1[nH]n(-c2ccccc2)c(=O)c1C(c1ccco1)c1c(C)[nH]n(-c2ccccc2)c1=O	-6.9	54.0*
CC1=C(Br)C(=O)c2ccccc2C1=O	-4.0	17.0
CCOc1ccc(NC(=O)/C(C#N)=C/c2cc(C)n(-c3cccnc3)c2C)cc1	-4.2	20.0
COc1cc([N+](=O)[O-])cc2c1NC(c1ccccc1)C1CC=CC21 (stereo not given)	8.6	45.9
O=C1ON=C(CSc2ccccc2)C1=Cc1ccccc1	61.3*	nt
COc1ccc(C(=O)C=Cc2cc(Cl)cc3c2OCOC3)c(O)c1	-3.4	8.6
SMILES	Pf apPOL inh	mHTT CaM bind
O=S1(=O)N[C@H](Cc2ccccc2)COc2cccc(N3CCN(Cc4ccccc4F)CC3)c21	-5.7	62.3*
COCCCNC(=O)C1CCCN(c2nnc3c(Cl)cccn23)C1 (stereo not given)	-0.8	-0.2
O=C(NCCc1csc(C2CCN(C(=O)c3ccc(Cl)cc3)CC2)n1)C1CC1	5.3	15.2
COc1ccc(Cn2c(Oc3ccccc3)nc3c2c(=O)n(C)c(=O)n3C)cc1	0.6	-6.0
CC(C)COc1ccc2c(c1)c1c3n2CCNC3CCC1 (stereo not given)	nt	47.8
CC(C)Oc1ccc(C(Nc2ccccn2)c2ccc3cccnc3c2O)cc1 (stereo not given)	-279.6	98.0*
O=C(c1ccccc1)N1CCC2(CC1)NC(=O)N(Cc1ccccc1Cl)C2=O	-3.3	8.7
Nc1nc2n(n1)C(c1cccs1)CC(c1ccc(Cl)c(Cl)c1)N2 (stereo not given)	-8.1	83.6*
CC12CC3CC(C)(C1)CC(c1ccc(O)cc1)(C3)C2	2.6	64.9*
COc1ccc(Cl)cc1NC(=O)NCCc1ccc(N(C)C)cc1	-3.2	55.3*
Clc1cc(Cl)cc(N/N=C/c2ccccn2)c1	nt	i
O=C(Nc1ccccc1)C1CCN(c2ccc3ccccc3c2)C1=O (stereo not given)	-2.8	2.8
Cc1nn(C)c(C)c1Sc1ccc(Br)cc1	-2.8	59.7*!
OC(CNC1CCCCC1)COCC12CC3CC(CC(C3)C1)C2 (stereo not given)	-0.6	-2.1
O=C(O)CCC(=O)Nc1ccccc1Br	-9.8	-3.0
O=C(CN1CCc2sccc2C1c1cccc(F)c1)N1CCNCC1 (stereo not given)	2.2	17.1
COc1ccc(OC)c(N2C(N)=C(C#N)C(c3ccc4c(c3)OCO4)C3=C2CC(C)(C)CC3=O)c1 (stereo not given)	-1.3	21.0
O=C(Cc1ccc(NS(=O)(=O)Cc2ccccc2Cl)cc1)NCc1cccs1	0.8	-15.5
O=C(CN1C(=O)CSc2ccccc21)NCc1ccccn1	-19.9	24.0
FC(F)Oc1ccccc1C1CC(c2ccc(I)cc2)Nc2ncnn21 (stereo not given)	-2.9	53.0*
O=[N+]([O-])c1ccc(C2NNC(=S)S2)cc1 (stereo not given)	nt	-6.0
Cc1cc(N2CCC(NC(=O)Nc3ccccc3)C2=O)ccc1F (stereo not given)	-5.4	-7.9
COc1ccc(CNC(=O)c2nn3c(c2Cl)NC(c2ccco2)CC3C(F)(F)F)cc1 (stereo not given)	0.1	12.0
O=C(Cn1cccc1)N1CCC(c2nnc(-c3ccco3)s2)CC1	21.1	-8.2
CCc1cc2c(=O)c(-c3ccc4c(c3)OCCO4)c(C)oc2cc1OCC(=O)OC	54.8*	6.1
SMILES	Pf apPOL inh	mHTT CaM bind
COc1ccc(/C=C2/C(=O)N(c3cccc(C(=O)O)c3)N=C2C)cc1Br	-1.9	2.0
CCOC(=O)Oc1c(Cl)cc2oc(=O)sc2c1Cl	2.2	77.0*
O=[N+]([O-])c1ccc(/C=C/C=Nc2ccccc2O)cc1	-2.4	83.0*
COc1cc2c(cc1OC)C(C(=O)N1CC(C)CC(C)C1)C(c1cccnc1)N(C)C2=O (stereo not given)	-3.4	3.0
Cc1ccnc(Nc2ccc(N3CCN(C(=O)C4CCCC4)CC3)nn2)c1	-5.0	54.7*
Cc1cccc2nnc(N3CCCC(C(=O)NC4CCCCC4)C3)n12 (stereo not given)	-6.0	1.1
Cn1cc(/C=C2\SC(=Nc3ccccc3)NC2=O)c2ccccc21	1.4	55.0*
O=c1oc2ccc(Br)cc2cc1-c1nc2ccccc2c(=O)[nH]1	3.3	11.0
Cc1cccc(COC[C@H](Cc2ccccc2)N2CCN(C(=O)c3cccc(C)c3)CCC2=O)c1	-2.1	80.8*!
COc1cc2c(cc1OC)C(SC)=NC(C)(C)C2	94.9*!	-1.0
COc1cccc(CN2CCc3c(cc(C(=O)N(C)C)n3C)C2)c1	-3.2	10.1
O=C(Cc1ccccc1)Nc1cccc(Br)c1	2.4	-10.8
Cc1ccc(-n2ccn3cc(-c4ccc5c(c4)OCO5)nc3c2=O)cc1Cl	-0.3	-7.1
CC12CCC3C(CCC4CCCCC43C)C1CC(c1nc3ccccc3[nH]1)=C2O (stereo not given)	-1.0	-1.0
Cc1sc(-c2nc(C(C)C)cs2)cc1S(=O)(=O)N1CCCCC1	-1.2	-29.2
CCc1ccccc1NC(=O)C1CC(=O)N(CCc2c[nH]c3ccc(F)cc23)C1 (stereo not given)	-2.7	6.1
COc1nccnc1N1CCC(NS(=O)(=O)c2cccs2)C1 (stereo not given)	-2.2	2.7
CC(C)C1C(=O)N(Cc2cn(CC3CCCCC3)nn2)CCS(=O)(=O)N1Cc1ccc(-c2cccc(CO)c2)cc1 (stereo not given)	-8.6	54.6*

Bioassay records from PubChem BioAssay.
